Hits are enriched below; roughly 10% of the tested compounds scored in any of these assays.
GLS inhibitor = glutaminase GLS (human) inhibition; Potency, µM (series often up to 45.5 µM), inactives show at the top dose activity change, negative = inhibition, actives largely listed as inhibitors; GLS enzymatic activity, qHTS titration; AID 624170; 410,000 tested, 0.21% active; note: % is set by controls: 0 for no effect and ±100 for the full control effect
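Coupled fluorescence readout: glutamate oxidase/HRP/Amplex Red detect glutamate formed by hKGA from L-glutamine (1 mM solution added). Buffer 45 mM KH2PO4 pH 8.2, 0.02% Tween-20; reads at t0 and 30 min RT.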
G9a block = blocks human histone lysine methyltransferase G9a; G9a H3K9 monomethylation, AlphaScreen, 2 h; Potency, µM (series often up to 102 µM), without a hit: at the highest dose activity, negative = inhibition, most hits filed as inhibitors; 350,000 tested, 8.8% active; AID 504332; note: % is set by controls: 0 for no effect and ±100 for the full control effect; nearly all actives have a fitted effect of over 75% in size
Target sequence (Q96KQ7 913-1193 limits assumed): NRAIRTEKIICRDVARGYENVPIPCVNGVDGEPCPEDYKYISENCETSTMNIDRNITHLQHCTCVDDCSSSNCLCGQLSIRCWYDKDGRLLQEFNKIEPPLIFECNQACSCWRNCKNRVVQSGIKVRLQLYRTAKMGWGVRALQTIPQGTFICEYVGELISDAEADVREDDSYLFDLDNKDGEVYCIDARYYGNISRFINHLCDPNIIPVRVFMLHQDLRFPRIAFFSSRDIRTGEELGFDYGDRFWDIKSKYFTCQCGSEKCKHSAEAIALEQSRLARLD
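Step 1: enzyme (final 20 nM) with compound, 15 min RT. Step 2: substrate peptide 500 nM and SAM 20 uM, 2 h RT. Step 3: anti-H3K9me1 antibody and AlphaScreen beads, 10 min, then plate read.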
HP1b binding inh = HP1-beta chromodomain-methylated histone interaction inhibition. 390,000 tested, 0.56% active. P83916. AlphaScreen HP1-beta / biotin-H3K9me3 peptide binding. AID 540317. Potency, µM (titrated, usually from 114 µM), for inactives: at the highest dose activity change, negative = inhibition, actives largely listed as inhibitors; note: nearly all actives have a fitted effect of over 70% in size
Target sequence (P83916 whole entry, looked up): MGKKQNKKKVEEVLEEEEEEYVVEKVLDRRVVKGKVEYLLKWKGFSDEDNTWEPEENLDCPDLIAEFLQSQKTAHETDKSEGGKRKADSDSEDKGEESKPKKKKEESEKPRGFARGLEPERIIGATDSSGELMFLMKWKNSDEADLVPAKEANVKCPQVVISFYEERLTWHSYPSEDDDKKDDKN
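HP1-beta protein (50 nM final) preincubated 30 min at room temperature with biotinylated H3(1-18)K9me3 peptide (50 nM) in PBS pH 7.4, 0.01% Tween-20, then compound added for 30 min. AlphaScreen streptavidin donor/nickel chelate acceptor beads (10 ug/mL final), 30 min dark, luminescence read.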
BAZ2B block = blocks human BAZ2B; Q9UIF8; AlphaScreen BAZ2B-H3K14Ac peptide displacement; Potency, µM (series often up to 114 µM), inactives show top-dose activity change, negative = inhibition, most hits filed as inhibitors; 360,000 tested, 4.4% active; AID 504333; note: % is set by controls: 0 for no effect and ±100 for the full control effect; nearly all actives have a fitted effect of over 60% in size
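Complex of BAZ2B and biotin-H3K14Ac (50 nM apiece) forms over 30 min at RT, then faces library compounds up to 110 uM for another 30 min; AlphaScreen beads added, 20 min dark incubation, luminescence read.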
JMJD2A Tudor = blocks the human JMJD2A Tudor domain | AlphaScreen JMJD2A-Tudor / H3K4me3 peptide binding | AID 504339 | 390,000 tested, 4.4% active | Potency, µM (series often up to 114 µM), for the others: at the highest dose activity change, negative = inhibition, actives largely listed as inhibitors | O75164; note: % is set by controls: 0 for no effect and ±100 for the full control effect; nearly all actives have a fitted effect of over 50% in size
Starred values were filed as active, the others as inactive; u = inconclusive; x = no result shown; ! = not confirmed by another sample; [ ] = another dose, or the depositor's remark. Calls come from the whole dose curve; as a rule, active = well fitted curve in the direction sought with a large enough effect; inconclusive = small, poorly fitted or top-dose-only effect, or another doubt; inactive = no such curve, though single readings can be large; an effect the other way counts as inactive or inconclusive. Potency is the fitted concentration of half-maximal effect.

SMILES	GLS inhibitor	G9a block	HP1b binding inh	BAZ2B block	JMJD2A Tudor
CCOC(=O)c1c(C)[nH]c(C(=O)N/N=C/c2cc([N+](=O)[O-])ccc2O)c1C	-2%	u	-4%	45µM*	79µM*
COc1ccc(NC(=O)Nc2cc(C)ccc2F)cc1OC	-9%	x	14%	18%	-12%
CCN=C1NN=C(c2cc(C)n(CCc3ccccc3)c2C)CS1	0%	u	u	-38%	56µM*
O=C(Nc1ccccc1)Nc1c(F)cccc1F	1%	-19%	19%	-19%	-11%
O=c1cc(-c2ccccc2Cl)oc2c(NS(=O)(=O)c3cc(Cl)cc(Cl)c3O)ccc(O)c12	-1%	50µM*	-32%	50µM*	56µM*
CCOc1ccc(CCNC(=O)c2ccc(C)c(NC3=NC4CS(=O)(=O)CC4S3)c2)cc1 (stereo not given)	-2%	x	59%	-8%	-27%
COCCCNc1ncnc2c1nnn2C	3%	0%[59 µM]	10%	0%	-2%
Cc1cc(C)c2nc3s/c(=C/c4ccccc4)c(=O)n3c2c1	x	1.3µM*	x	3%	x
Cc1ccccc1/C=N/N1CCN(c2ccccc2)CC1	16%	28µM*	u	20µM*	u
CSc1nsc(SC)c1C(=O)O	-1%	45µM*	16%	-4%	-2%
O=C(NNC(=S)NCc1ccco1)c1cccs1	14%	u	13%	-4%	u
Cc1ccc(NC(=S)N(CCCN2CCOCC2)Cc2ccccn2)cc1	29%	-12%[59 µM]	35%	2%	-2%
O=C(c1ccc(COc2ccccc2Br)o1)N1CCN(c2ccccn2)CC1	x	-4%	-8%	-27%[57.1 µM]	u
CCC(=O)N1CCCC1(C)C(=O)Nc1ccc(C)c(C)c1 (stereo not given)	-7%	x	x	x	x
CCN(CC)CCNCC(O)(c1ccc(Cl)cc1)c1ccc(Cl)cc1	-25%	-29%	32%	-5%	-21%
COC(=O)c1ccc([C@@H]2Nc3c(OC)ccc(C)c3[C@@H]3C=CC[C@@H]32)cc1	-20%	3.2µM*	-8%	u	u
CCOC(=O)c1c(NC(=O)c2ccc(OC)c(OC)c2)sc2c1CCCCC2	-1%	8.9µM*	-4%	2%	-15%
OC(COc1cccc2ccccc12)CN1CCN(c2ccccc2)CC1 (stereo not given)	17%	50µM*	-23%	u	50µM*
CC(C)c1ccc(N2C(=O)CC(NNC(=O)c3cccnc3)C2=O)cc1 (stereo not given)	u	56µM*	40%	-21%	-3%
COc1ccc(N2CCN(c3ncnc4scc(-c5ccc(C)cc5)c34)CC2)cc1	35%	25µM*	u	11µM*	25µM*
Clc1ccccc1-c1nnc2sc(-c3cccs3)nn12	-19%	35µM*	-14%	6%	-21%
CC1CCCCN1C(=O)CSc1nnc(-c2ccco2)n1CC1CCCO1 (stereo not given)	0%	14µM*	32%	2%	0%
O=Cc1cn(CCC(=O)O)nc1-c1cccc(Cl)c1	-2%	-41%	14%	-22%	-6%
O=C1C2C3C=CC(C3)C2C(=O)N1CCCCN1C(=O)C2C3C=CC(C3)C2C1=O (stereo not given)	-11%	5%[12.7 µM]	44%	-6%	-1%
COc1ccc(C(=O)CC(=O)C(=O)Nc2cccc(F)c2)cc1	2%	-8%	17%	4%	-26%
SMILES	GLS inhibitor	G9a block	HP1b binding inh	BAZ2B block	JMJD2A Tudor
O=C(Nc1ccccc1F)Nc1cc(S(=O)(=O)N2CCOCC2)ccc1N1CCCC1	-1%	u	12%	x	-18%
COc1cccc(-c2nn(C)c3sc(C(=O)NCc4ccc(OC)cc4OC)cc23)c1	8%	u	9%	x	-26%
CCc1ccc(CCC(=O)Nc2nc(CC(C)=O)ns2)o1	8%	71µM*	11%	-10%	u
Cc1[nH]c2ccccc2c1/C=N/NS(=O)(=O)c1ccccc1	u	50µM*	-16%	-38%	u
NC(=O)CC(NC(=O)Cc1ccc(Br)cc1)c1ccc(NCc2ccc(F)c(F)c2)c([N+](=O)[O-])c1 (stereo not given)	1%	-26%[12.7 µM]	20%	-8%	-11%
COc1ccccc1N1CCN(S(=O)(=O)c2c(C(=O)N3CCOCC3)c(C)n(C)c2C)CC1	-14%	-3%[59 µM]	-23%	-22%	16µM*
CCS(=O)(=O)C1=NN2C(=N)/C(=C\c3ccc(SCc4ccco4)o3)C(=O)N=C2S1	u	13µM*	u	50µM*	32µM*
COc1cc([N+](=O)[O-])cc(/C=N/NC(=O)c2ccc(C)nc2)c1O	1%	21%[59 µM]	16%	10µM*	u
COc1ccc(OCC(=O)Nc2ccc3c(c2)OCO3)cc1	-9%	u	4%	-17%	-13%
CCCSc1nnc(CNC(=O)C23CC4CC(CC(C4)C2)C3)n1Cc1ccccc1	-3%	u	39%	12%	-14%
Cc1ccc(OCC(=O)N(Cc2ccc(N(C)C)cc2)C2CCS(=O)(=O)C2)cc1C (stereo not given)	29%	x	u	45µM*	u
O=C(NCCCN1CCOCC1)c1ccc2c(=O)n(Cc3cccc(Br)c3)c(=S)[nH]c2c1	5%	35µM*	u	-24%	u
CCOc1ccc(NC(=O)C(c2ccccn2)N(C(=O)CCl)c2ccc(OC)cc2)cc1 (stereo not given)	11%	2µM*	-27%	u	89µM*
CN1CC=C2C(C#N)=C(N)C(C#N)(C#N)[C@H](c3cccc(Cl)c3)C2C1 (stereo not given in full)	-14%	25µM*	46%	-35%	-9%
COc1ccc(-c2nnc(-c3cc4c(ccc5ccccc54)oc3=O)o2)cc1	2%	14%[59 µM]	41%	-23%	-18%
O=C(NCc1ccc(Cl)cc1)c1ccc(Cn2cc(C(F)(F)F)ccc2=O)cc1	-2%	78%[59 µM]	9%	3%	-7%
